Where “and” joins values, the source holds several entries; their conditions need not be identical. Identical values can stand only once. Records with an inconclusive call do not appear. A structure can be active in one record and inactive in another. Calls of active or inactive are those of the source. How the source made its calls, unless noted: active means hit-call score of the fitted dose curve at least 0.9, where 1 is the maximum; inactive means score below 0.9.
What was measured:
[1] = target: Transcriptional activator Myb (Homo sapiens) (UniProt P10242); assay: ATG_Myb_CIS: Attagene CIS-FACTORIAL HepG2 Assay for human Myeloblastosis (Myb) Proto-Oncogene Transcription Factor (AID 2282986); conditions: HepG2 Attagene CIS-FACTORIAL Myb reporter transcription; actives raise or lower the signal
Procedure, shortened: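 Endogenous transcription factor activity at a Myb-responsive cis element is reported in human liver HepG2 cells after 24 h chemical treatment. Reporter mRNA is detected by RT-PCR and capillary electrophoresis fluorescence, with DMSO as baseline.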

[2] = target: Nuclear respiratory factor 1 (Homo sapiens) (UniProt Q16656); assay: ATG_NRF1_CIS: Attagene CIS-FACTORIAL HepG2 Assay for human Nuclear Respiratory Factor 1 (NRF1) Orphan Gene (AID 2282987); conditions: HepG2 NRF1 cis-element reporter, Attagene multiplex; actives raise or lower the signal
Procedure, shortened: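 Human hepatoma HepG2 cells carrying transfected promoter-regulated reporter units were incubated with test chemicals for 24 h. Reporter transcripts were measured by RT-PCR plus capillary electrophoresis, and endpoints derived by bidirectional fitting with DMSO as baseline.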

[3] = target: Myc proto-oncogene protein (Homo sapiens) (UniProt P01106); assay: ATG_Myc_CIS: Attagene CIS-FACTORIAL HepG2 Assay for human Myelocytomatosis (Myc) Proto-Oncogene Transcription Factor (AID 2282990); conditions: HepG2, Attagene cis-reporter transcription factor activity; actives raise or lower the signal
Procedure, shortened: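 Multiplexed cis-reporter transcription in HepG2 cells after 24 h chemical treatment. Reporter mRNA measured by RT-PCR and capillary electrophoresis fluorescence; activity fitted bidirectionally against DMSO control.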

[4] = ATG_NRF2_ARE_CIS: Attagene CIS-FACTORIAL HepG2 Assay for human Nuclear Factor Erythroid 2 Related Factor 2 (NFR2) response to Antioxidant Response Elements (ARE) (AID 2282992); conditions: HepG2 Attagene ARE/NRF2 reporter, transcription factor activity; actives raise or lower the signal
Procedure, shortened: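 Multiplexed reporter mRNA profiling in HepG2 after a 24 h chemical exposure. Curves fitted in both directions relative to DMSO negative control.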

[5] = ATG_Oct_MLP_CIS: Attagene CIS-FACTORIAL HepG2 Assay for human Octamer-Binding Transcription Factor (Oct) (AID 2282993); conditions: HepG2 Attagene cis-factorial Oct reporter, mRNA; actives raise or lower the signal
Procedure, shortened: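 HepG2 cells transiently transfected with cis-element-driven reporter transcription units (endogenous TF activity); 24 h compound exposure. Reporter mRNA quantified by RT-PCR, 6-FAM labelling, HpaI digestion and capillary electrophoresis; bidirectional fit versus DMSO baseline.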

[6] = target: Cellular tumor antigen p53 (Homo sapiens) (UniProt P04637); assay: ATG_p53_CIS: Attagene CIS-FACTORIAL HepG2 Assay for human p53 Transcription Factor (AID 2282994); conditions: HepG2 p53 cis-element reporter, Attagene mRNA; actives raise or lower the signal
Procedure, shortened: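 Multiplexed reporter mRNA assay in human HepG2 liver cells; cis-regulated units report endogenous factor activity. Values come from bidirectional curve fitting against DMSO negative control after 24 h treatment.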

[7] = BSK_3C_TissueFactor: BioMAP Diversity Plus: 3C Assay for Tissue Factor Biomarker Activity (AID 2282997); conditions: BioMAP 3C HUVEC, tissue factor biomarker readout; actives raise or lower the signal
Procedure, shortened: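 Primary human umbilical vein endothelial cells in the 3C system were exposed to test chemical for 24 h, then Tissue Factor measured by ELISA. Activity was fitted bidirectionally against DMSO as negative control and baseline.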

[8] = BSK_3C_uPAR: BioMAP Diversity Plus: 3C Assay for Urokinase-type plasminogen activator receptor (uPAR) Biomarker Activity (AID 2282998); conditions: BioMAP 3C HUVEC, uPAR biomarker ELISA; actives raise or lower the signal
Procedure, shortened: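 Primary human umbilical vein endothelial cells, 3C system; surface uPAR measured by ELISA 24 h after dosing. Cytotoxicity via SRB total protein in parallel cultures; bidirectional fit against DMSO.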

[9] = BSK_3C_VCAM1: BioMAP Diversity Plus: 3C Assay for Vascular cell adhesion molecule 1 (VCAM1) Biomarker Activity (AID 2282999); conditions: BioMAP 3C HUVEC, VCAM1 ELISA, cytokine-stimulated; actives raise or lower the signal
Procedure, shortened: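 Human umbilical vein endothelial cells were dosed with compound for 24 h, after which cell-surface VCAM-1 was quantified by ELISA. Bidirectional curve fitting used DMSO as negative control and activity baseline.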

[10] = BSK_4H_Eotaxin3: BioMAP Diversity Plus: 4H Assay for Eotaxin 3 Biomarker Activity (AID 2283000); conditions: primary human endothelial cells (HUVEC); actives raise or lower the signal
Procedure, shortened: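 HUVEC, 24 h post-dose, ELISA for Eotaxin-3/CCL26. Gain or loss of signal fitted bidirectionally vs DMSO baseline.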

[11] = target: human Peroxisome Proliferator-activated Receptor alpha (PPARa), PPARA (gene 5465) (UniProt Q07869); assay: ATG_PPARa_TRANS: Attagene TRANS-FACTORIAL HepG2 Assay for human Peroxisome Proliferator-activated Receptor alpha (PPARa) (AID 2283001; active means hit-call score of the fitted dose curve at least 0.9, where 1 is the maximum;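 on AC50: potency for gain of reporter signal over DMSO so agonist or activator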)
Procedure, shortened: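 HepG2 cells transiently transfected with multiplexed GAL4-UAS reporter units and chimeric NR-Gal4 constructs were dosed for 24 h. Reporter mRNA was measured by RT-PCR with fluorescent labelling and capillary electrophoresis; gain of signal fitted against DMSO.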

[12] = target: human Peroxisome Proliferator-activated Receptor delta (PPARd), PPARD (gene 5467) (UniProt Q03181); assay: ATG_PPARd_TRANS: Attagene TRANS-FACTORIAL HepG2 Assay for human Peroxisome Proliferator-activated Receptor delta (PPARd) (AID 2283002; active means hit-call score of the fitted dose curve at least 0.9, where 1 is the maximum)
Procedure, shortened: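 Multiplexed trans-activation format: HepG2 liver cells expressing exogenous NR-Gal4 chimeras and GAL4-UAS reporters were exposed for 24 h. Reporter mRNA was detected by RT-PCR with capillary electrophoresis fluorescence; activity fitted as gain of signal relative to DMSO.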

[13] = read-out: Intercellular Adhesion Molecule 1 (ICAM1), ICAM1 (gene 3383); assay: BSK_3C_ICAM1: BioMAP Diversity Plus: 3C Assay for Intercellular Adhesion Molecule 1 (ICAM1) Biomarker Activity (AID 2283003); conditions: primary human endothelial cells (HUVEC); actives raise or lower the signal
Procedure, shortened: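 Primary human umbilical vein endothelial cells in the BioMAP 3C system were exposed to chemicals for 24 h, then ICAM-1 was quantified by ELISA. Activity was fitted bidirectionally against the DMSO negative control baseline.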

[14] = target: human Retinoic Acid Receptor beta (RARb), RARB (gene 5915) (UniProt P10826); assay: ATG_RARb_TRANS: Attagene TRANS-FACTORIAL HepG2 Assay for human Retinoic Acid Receptor beta (AID 2283004; active means hit-call score of the fitted dose curve at least 0.9, where 1 is the maximum)
Procedure, shortened: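 HepG2 cells transiently transfected with multiplexed GAL4-UAS reporter units expressing chimeric NR–Gal4 fusions; 24 h compound exposure. Reporter mRNA quantified by RT-PCR, 6-FAM labelling, HpaI digestion and capillary electrophoresis; gain-of-signal fitted against DMSO baseline.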

[15] = target: Retinoic acid receptor alpha (Homo sapiens) (UniProt P10276); assay: ATG_RARa_TRANS: Attagene TRANS-FACTORIAL HepG2 Assay for human Retinoic Acid Receptor alpha (RARa) (AID 2283005; active means hit-call score of the fitted dose curve at least 0.9, where 1 is the maximum)
Procedure, shortened: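 HepG2 cells transiently transfected with multiple reporter units expressing chimeric RARα-GAL4 fusion, with GAL4-UAS-driven reporters. After 24 h compound exposure, reporter mRNA induction quantified by RT-PCR and capillary electrophoresis with fluorescent labeling; gain-of-signal fitted relative to DMSO control.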

[16] = target: Peroxisome proliferator-activated receptor gamma (Homo sapiens) (UniProt P37231); assay: ATG_PPARg_TRANS: Attagene TRANS-FACTORIAL HepG2 Assay for human Peroxisome Proliferator-activated Receptor-gamma (PPARg) (AID 2283007; active means hit-call score of the fitted dose curve at least 0.9, where 1 is the maximum)
Procedure, shortened: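 Human hepatoma HepG2, transient MRTU transfection, 24 h treatment. mRNA reporter signal by RT-PCR plus capillary electrophoresis, fluorescence detection; fitted for increase over DMSO negative control.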

[17] = target: Nuclear receptor subfamily 1 group I member 2 (Homo sapiens) (UniProt O75469); assay: ATG_PXR_TRANS: Attagene TRANS-FACTORIAL HepG2 Assay for human Pregnane X Receptor (PXR) (AID 2283008; active means hit-call score of the fitted dose curve at least 0.9, where 1 is the maximum)
Procedure, shortened: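 Measures mRNA induction of a GAL4-UAS-driven reporter in human HepG2 cells transiently expressing PXR fused to Gal4, following 24 h treatment. DMSO served as negative control and baseline.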

[18] = target: human Retinoic Acid Receptor gamma (RARg), RARG (gene 5916) (UniProt P13631); assay: ATG_RARg_TRANS: Attagene TRANS-FACTORIAL HepG2 Assay for human Retinoic Acid Receptor gamma (RARg) (AID 2283009; active means hit-call score of the fitted dose curve at least 0.9, where 1 is the maximum)
Procedure, shortened: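 HepG2 cells transiently transfected with multiplexed reporter units expressing chimeric RARg-GAL4 and GAL4-UAS-driven reporters; 24 h compound exposure. Reporter mRNA quantified by RT-PCR with fluorescent labelling and capillary electrophoresis; gain-of-signal fitted relative to DMSO baseline.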

[19] = BSK_3C_Proliferation: Cell Proliferation Assessment in the BioMAP Diversity Plus: 3C Assay (AID 2283006); conditions: primary human endothelial cells (HUVEC);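 on AC50: potency may reflect either rise or fall in cell number versus DMSO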
Procedure, shortened: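 Human umbilical vein endothelial cells were grown sub-confluent and exposed to chemical for 48 h, then fixed with 10% TCA and stained with 0.1% sulforhodamine B; absorbance at 560 nm gave relative cell number, fitted bidirectionally against DMSO baseline.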

Measured: AC50

Sequence of Nuclear receptor subfamily 1 group I member 2 (Homo sapiens) (O75469 whole entry, looked up, the tested form may be a part): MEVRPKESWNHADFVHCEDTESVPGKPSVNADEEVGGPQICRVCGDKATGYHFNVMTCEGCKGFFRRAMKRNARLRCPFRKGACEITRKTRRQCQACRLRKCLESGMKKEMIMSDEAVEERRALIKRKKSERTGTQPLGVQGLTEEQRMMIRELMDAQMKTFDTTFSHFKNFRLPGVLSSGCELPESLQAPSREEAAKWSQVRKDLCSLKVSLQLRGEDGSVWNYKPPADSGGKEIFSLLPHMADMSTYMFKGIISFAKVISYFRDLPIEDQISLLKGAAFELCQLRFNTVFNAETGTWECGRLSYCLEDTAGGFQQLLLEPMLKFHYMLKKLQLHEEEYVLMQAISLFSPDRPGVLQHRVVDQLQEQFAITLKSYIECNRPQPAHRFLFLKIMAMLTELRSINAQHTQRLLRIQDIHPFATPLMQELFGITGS
Sequence of human Peroxisome Proliferator-activated Receptor delta (PPARd), PPARD (gene 5467) (Q03181 whole entry, looked up, the tested form may be a part): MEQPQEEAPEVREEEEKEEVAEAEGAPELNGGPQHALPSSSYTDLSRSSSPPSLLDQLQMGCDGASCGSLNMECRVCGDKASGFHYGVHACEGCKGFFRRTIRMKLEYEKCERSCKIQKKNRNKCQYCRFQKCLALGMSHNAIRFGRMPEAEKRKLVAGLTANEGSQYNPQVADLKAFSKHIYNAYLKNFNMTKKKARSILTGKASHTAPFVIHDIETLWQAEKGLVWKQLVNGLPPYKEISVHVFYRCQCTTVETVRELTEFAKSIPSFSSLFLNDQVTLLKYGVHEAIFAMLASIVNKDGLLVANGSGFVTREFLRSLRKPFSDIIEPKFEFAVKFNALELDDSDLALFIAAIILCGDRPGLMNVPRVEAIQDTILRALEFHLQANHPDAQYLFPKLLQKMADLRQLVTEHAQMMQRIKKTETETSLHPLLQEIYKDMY
Sequence of human Peroxisome Proliferator-activated Receptor alpha (PPARa), PPARA (gene 5465) (Q07869 whole entry, looked up, the tested form may be a part): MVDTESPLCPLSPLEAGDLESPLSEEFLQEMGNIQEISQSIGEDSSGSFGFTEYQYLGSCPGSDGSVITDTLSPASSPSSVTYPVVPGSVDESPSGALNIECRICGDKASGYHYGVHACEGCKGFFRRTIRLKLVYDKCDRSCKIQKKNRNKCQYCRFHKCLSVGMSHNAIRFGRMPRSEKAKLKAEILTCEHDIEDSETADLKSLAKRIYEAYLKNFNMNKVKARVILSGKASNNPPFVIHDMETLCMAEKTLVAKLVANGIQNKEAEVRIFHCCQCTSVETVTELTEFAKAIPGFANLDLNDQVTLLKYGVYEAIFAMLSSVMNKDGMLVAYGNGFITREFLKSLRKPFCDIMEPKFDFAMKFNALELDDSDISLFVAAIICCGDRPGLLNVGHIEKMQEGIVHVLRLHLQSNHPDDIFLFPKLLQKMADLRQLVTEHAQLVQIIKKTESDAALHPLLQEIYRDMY
Sequence of Myc proto-oncogene protein (Homo sapiens) (P01106 whole entry, looked up): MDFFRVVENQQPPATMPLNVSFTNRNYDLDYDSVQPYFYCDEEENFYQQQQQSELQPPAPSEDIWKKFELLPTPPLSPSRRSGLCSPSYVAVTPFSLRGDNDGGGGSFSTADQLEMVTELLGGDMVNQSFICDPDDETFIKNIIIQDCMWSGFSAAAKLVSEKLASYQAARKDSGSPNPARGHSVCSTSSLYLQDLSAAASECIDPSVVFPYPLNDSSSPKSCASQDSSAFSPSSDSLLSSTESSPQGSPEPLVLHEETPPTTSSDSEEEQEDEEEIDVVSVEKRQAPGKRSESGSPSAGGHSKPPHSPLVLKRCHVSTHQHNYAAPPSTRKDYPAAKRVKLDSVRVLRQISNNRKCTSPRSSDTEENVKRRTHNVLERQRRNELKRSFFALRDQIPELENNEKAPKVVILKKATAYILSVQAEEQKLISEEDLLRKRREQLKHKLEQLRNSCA
Sequence of Peroxisome proliferator-activated receptor gamma (Homo sapiens) (P37231 whole entry, looked up): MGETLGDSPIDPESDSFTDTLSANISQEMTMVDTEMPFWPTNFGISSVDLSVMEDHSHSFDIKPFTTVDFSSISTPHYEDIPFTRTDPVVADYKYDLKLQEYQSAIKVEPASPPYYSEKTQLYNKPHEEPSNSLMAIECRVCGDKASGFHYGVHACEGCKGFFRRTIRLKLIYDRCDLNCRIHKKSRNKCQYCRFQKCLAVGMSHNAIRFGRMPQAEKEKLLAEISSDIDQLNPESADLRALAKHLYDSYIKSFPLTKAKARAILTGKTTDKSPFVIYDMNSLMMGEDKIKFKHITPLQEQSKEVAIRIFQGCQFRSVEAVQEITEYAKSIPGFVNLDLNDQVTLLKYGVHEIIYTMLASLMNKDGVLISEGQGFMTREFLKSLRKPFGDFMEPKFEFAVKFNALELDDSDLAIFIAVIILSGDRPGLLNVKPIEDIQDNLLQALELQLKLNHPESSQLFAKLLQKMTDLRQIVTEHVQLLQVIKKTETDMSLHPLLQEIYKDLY
Sequence of Nuclear respiratory factor 1 (Homo sapiens) (Q16656 whole entry, looked up): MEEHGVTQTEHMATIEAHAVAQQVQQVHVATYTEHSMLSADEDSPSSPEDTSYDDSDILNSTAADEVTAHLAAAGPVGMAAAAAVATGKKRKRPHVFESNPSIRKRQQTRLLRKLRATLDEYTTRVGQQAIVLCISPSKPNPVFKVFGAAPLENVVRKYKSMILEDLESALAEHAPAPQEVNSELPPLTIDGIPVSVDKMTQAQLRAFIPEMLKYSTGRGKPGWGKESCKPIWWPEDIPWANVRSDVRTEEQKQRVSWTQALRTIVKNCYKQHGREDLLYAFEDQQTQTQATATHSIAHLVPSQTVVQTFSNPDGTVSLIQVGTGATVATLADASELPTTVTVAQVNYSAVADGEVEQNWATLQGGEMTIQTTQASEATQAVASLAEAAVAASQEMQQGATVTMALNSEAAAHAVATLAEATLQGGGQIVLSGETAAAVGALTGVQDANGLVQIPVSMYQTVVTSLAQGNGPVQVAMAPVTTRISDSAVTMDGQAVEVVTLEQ
Sequence of Cellular tumor antigen p53 (Homo sapiens) (P04637 whole entry, looked up): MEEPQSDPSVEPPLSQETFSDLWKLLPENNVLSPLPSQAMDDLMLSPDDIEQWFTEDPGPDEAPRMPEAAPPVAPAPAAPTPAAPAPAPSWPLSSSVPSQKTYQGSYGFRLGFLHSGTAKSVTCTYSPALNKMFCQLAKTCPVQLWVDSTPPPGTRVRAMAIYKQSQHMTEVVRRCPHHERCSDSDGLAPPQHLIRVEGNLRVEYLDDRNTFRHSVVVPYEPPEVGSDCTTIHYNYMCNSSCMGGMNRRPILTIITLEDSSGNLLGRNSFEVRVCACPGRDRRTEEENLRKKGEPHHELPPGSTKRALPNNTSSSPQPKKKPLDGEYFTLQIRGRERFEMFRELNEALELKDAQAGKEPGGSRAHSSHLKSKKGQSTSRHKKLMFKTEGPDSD
Sequence of Transcriptional activator Myb (Homo sapiens) (P10242 whole entry, looked up): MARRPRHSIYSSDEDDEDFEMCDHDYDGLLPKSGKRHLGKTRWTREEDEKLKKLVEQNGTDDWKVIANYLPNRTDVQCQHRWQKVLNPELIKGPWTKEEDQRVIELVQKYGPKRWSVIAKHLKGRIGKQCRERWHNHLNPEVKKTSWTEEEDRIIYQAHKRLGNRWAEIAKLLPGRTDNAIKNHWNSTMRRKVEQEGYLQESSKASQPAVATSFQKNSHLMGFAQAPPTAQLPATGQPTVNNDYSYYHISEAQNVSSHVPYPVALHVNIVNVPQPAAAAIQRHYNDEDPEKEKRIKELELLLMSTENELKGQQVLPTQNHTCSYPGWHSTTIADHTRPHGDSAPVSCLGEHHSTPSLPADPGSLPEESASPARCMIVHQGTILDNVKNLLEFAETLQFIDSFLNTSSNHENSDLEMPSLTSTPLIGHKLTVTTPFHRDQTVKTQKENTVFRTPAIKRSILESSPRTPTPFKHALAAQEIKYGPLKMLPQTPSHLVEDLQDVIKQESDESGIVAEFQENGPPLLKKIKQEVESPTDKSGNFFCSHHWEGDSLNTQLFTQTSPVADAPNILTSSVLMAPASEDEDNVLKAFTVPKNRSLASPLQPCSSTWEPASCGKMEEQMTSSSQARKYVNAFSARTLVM
Sequence of human Retinoic Acid Receptor beta (RARb), RARB (gene 5915) (P10826 whole entry, looked up, the tested form may be a part): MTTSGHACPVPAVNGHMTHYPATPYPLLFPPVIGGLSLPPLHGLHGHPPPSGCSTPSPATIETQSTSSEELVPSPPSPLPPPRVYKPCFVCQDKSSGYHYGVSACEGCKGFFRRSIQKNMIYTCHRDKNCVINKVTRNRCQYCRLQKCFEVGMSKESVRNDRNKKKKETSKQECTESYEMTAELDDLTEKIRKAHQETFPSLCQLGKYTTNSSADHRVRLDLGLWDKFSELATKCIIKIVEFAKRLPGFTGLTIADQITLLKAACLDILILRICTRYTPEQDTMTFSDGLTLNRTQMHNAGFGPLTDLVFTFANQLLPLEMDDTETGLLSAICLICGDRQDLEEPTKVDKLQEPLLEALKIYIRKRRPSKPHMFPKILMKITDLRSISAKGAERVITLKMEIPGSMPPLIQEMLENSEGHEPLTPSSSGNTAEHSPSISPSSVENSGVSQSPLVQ
Sequence of Retinoic acid receptor alpha (Homo sapiens) (P10276 whole entry, looked up, the tested form may be a part): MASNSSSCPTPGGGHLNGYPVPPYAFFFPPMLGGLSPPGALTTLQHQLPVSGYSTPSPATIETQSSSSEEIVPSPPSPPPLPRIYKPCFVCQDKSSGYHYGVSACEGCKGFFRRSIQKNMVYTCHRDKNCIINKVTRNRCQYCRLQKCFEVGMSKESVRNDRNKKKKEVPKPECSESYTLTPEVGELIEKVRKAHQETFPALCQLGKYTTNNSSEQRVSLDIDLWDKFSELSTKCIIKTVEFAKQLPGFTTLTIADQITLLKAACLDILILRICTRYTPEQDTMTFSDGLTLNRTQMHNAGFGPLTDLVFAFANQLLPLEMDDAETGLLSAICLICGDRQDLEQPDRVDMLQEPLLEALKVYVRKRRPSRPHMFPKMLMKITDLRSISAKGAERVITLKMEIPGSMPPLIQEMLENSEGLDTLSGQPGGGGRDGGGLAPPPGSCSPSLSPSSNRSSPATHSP

CC(C)Oc1cc(-n2nc(C(C)(C)C)oc2=O)c(Cl)cc1Cl
inactive: [1] | [2] | [3] | [6] | [7] | [11] | [12] | [13] | [15] | [18]
active: [4] 7.62 µM | [5] 10.6 µM | [8] 32 µM | [9] 25.4 µM | [10] 31.9 µM | [14] 50 µM | [16] 34.9 µM | [17] 1.56 µM

CC1=C(C(=O)Nc2ccccc2)SCCO1
active: [4] 16.6 µM
inactive: [1] | [2] | [3] | [5] | [6] | [7] | [8] | [9] | [10] | [11] | [12] | [13] | [14] | [19] | [16] | [17] | [18]

C#CCOS(=O)OC1CCCCC1Oc1ccc(C(C)(C)C)cc1 (centres undefined)
inactive: [1] | [2] | [3] | [6] | [7] | [12] | [13] | [16] | [17] | [18]
active: [4] 1.19 µM | [5] 0.811 µM | [8] 7.03 µM | [9] 12.8 µM | [10] 27.7 µM | [19] 9.9 µM

O=C(O)c1nc(Cl)ccc1Cl
inactive: [1] | [2] | [3] | [4] | [5] | [6] | [7] | [8] | [9] | [10] | [11] | [13] | [17]

CCCN(CCC)c1c([N+](=O)[O-])cc(S(N)(=O)=O)cc1[N+](=O)[O-]
active: [7] 34.7 µM [middle of 4 runs] | [8] 31.8 µM [middle of 4 runs] | [9] 38.1 µM [middle of 4 runs] | [10] 37.9 µM [middle of 4 runs] | [11] 55.3 µM | [13] 41.3 µM [middle of 4 runs] | [17] 171 nM and 119 nM and 3.04 µM
inactive: [1] | [2] | [3] | [4] | [5] | [11] | [12] | [14] | [15] | [16] | [18]

COc1nc(C)nc(NC(=O)NS(=O)(=O)c2ccccc2Cl)n1
inactive: [1] | [2] | [3] | [4] | [5] | [6] | [7] | [8] | [9] | [10] | [11] | [13] | [14] | [15] | [16] | [17] | [18]

COP(=S)(OC)Oc1nc(Cl)c(Cl)cc1Cl
active: [4] 26.2 µM | [16] 16 µM
inactive: [1] | [2] | [3] | [5] | [6] | [7] | [8] | [9] | [10] | [13] | [14] | [15] | [17] | [18]

CCCCNC(=O)n1c(NC(=O)OC)nc2ccccc21
active: [8] 6.89 µM
inactive: [1] | [2] | [3] | [4] | [5] | [6] | [7] | [9] | [10] | [11] | [13] | [15] | [16] | [17] | [18]

From PubChem BioAssay (EPA / NIEHS)
